# Several values for one entry are separate records, joined by “and”; a condition that tells them apart may be missing. Identical values can stand only once. Records with an inconclusive call do not appear. A structure can be active in one record and inactive in another. Activity calls are given as the source filed them. How the source made its calls: active means hit-call score of the fitted dose curve at least 0.9, where 1 is the maximum; inconclusive means response in the unintended direction; inactive means score below 0.9.
# Experiment: Tanguay_ZF_120hpf_EYE_legacy: (Legacy) Oregon State University Tanguay Lab 120 Hour Post-fertilization zebrafish Assay for Eye Malformation (AID 2283636);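 further: binary presence or absence of eye malformation scored by brightfield in 120 hpf larvae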
# Method: Tanguay_ZF_120hpf_legacy is a whole embryo, multiplexed endpoint assay using zebrafish larvae exposed for 120 hours post fertilization on a 96-well plate.Tanguay_ZF_120hpf_EYE_legacy is one of one assay component(s) measured or calculated from the Tanguay_ZF_120hpf_legacy assay. It is designed to make measurements of zebrafish development as detected with brightfield microscopy of developing zebrafish embryos.Data from the assay component Tanguay_ZF_120hpf_EYE_legacy was analyzed into 1 assay endpoints. This assay endpoint, Tanguay_ZF_120hpf_EYE_legacy, was analyzed in the positive analysis fitting direction relative to DMSO as the negative control and baseline of activity. Using a type of morphology reporter, gain-of-signal activity can be used to understand changes in developmentals as they relate to the whole embryo. To generalize the intended target to other relatable targets, this assay endpoint is annotated to the zebrafish development intended target family, where the subfamily is embryonic eye development.
# Zebrafish husbandry: Tropical 5D wild-type adult zebrafish were housed in at an approximate density of 1000 per 100 gallon tank at the Sinnhuber Aquatic Research Laboratory, Oregon State University, Corvallis, OR. Each tank was kept at standard laboratory conditions of 28C on a 14-h light/10-h dark photoperiod in fish water consisting of reverse osmosis water supplemented with a commercially available salt (Instant Ocean). Spawning funnels were placed into the tanks the night prior, and embryos were collected and staged. To increase bioavailability, the chorion was enzymatically removed using pronase (63.6mg/ml, >/= 3.5U/mg, Sigma-Aldrich: P5147) at 4 hours post fertilization (hpf) using a custom automated dechorionator.Chemical exposures: Six hpf dechorionated embryos were placed 1 embryo per well in a 96-well plate prefilled with 90 ul of EM using automated embryo placement systems (AEPS). Ten microliters of each row of dilution plate 2 was added to 2 exposure plates. The final DMSO concentration used was 0.64% (vol/vol). Thirty-two embryos were also exposed to 5uM trimethyltin chloride (positive control). Plates were sealed to prevent evaporation and foil covered to reduce light exposure and kept in a 28C incubator. Embryos were statically exposed until 120 hpf. At 24 hpf, embryos were assessed for photomotor response using a custom photomotor response analysis tool (PRAT) and for developmental toxicity endpoints (MO24: mortality at 24 hpf, DP: developmental progression, SM: spontaneous movement, and NC: notochord distortion). At 120 hpf, locomotor activity was measured using Viewpoint Zebralab and assessed for 18 endpoints. Zebrafish acquisition and analysis program (ZAAP), a custom program designed to inventory, acquire, and manage zebrafish data, was used to collect developmental endpoints as either present or absent (i.e., binary responses were recorded). If mortality occurred for an embryo (at either 24 or 120 hpf), the non-mortality endpoints were not measured.
SMILES,outcome,AC50
CCC(C)Nc1c([N+](=O)[O-])cc(C(C)(C)C)cc1[N+](=O)[O-] (stereo not given),inactive,–
CCc1ccc(C(=O)NN(C(=O)c2cc(C)cc(C)c2)C(C)(C)C)cc1,inactive,–
O=S(=O)(O)C(F)(F)C(F)(F)C(F)(F)C(F)(F)C(F)(F)C(F)(F)C(F)(F)C(F)(F)F,inactive,37 µM (active)
O=C(Nc1ccccc1)Nc1cnns1,inactive,–
CC1(c2ccc(Oc3ccccc3)cc2)OC(=O)N(Nc2ccccc2)C1=O (stereo not given),inactive,–
COP(=O)(OC)OC=C(Cl)Cl,inactive,–
CCCN(CCC)c1c([N+](=O)[O-])cc(C(F)(F)F)cc1[N+](=O)[O-],inactive,–
COP(=S)(OC)Oc1ccc([N+](=O)[O-])cc1,inactive,–
CNC(=O)/C=C(\C)OP(=O)(OC)OC,inactive,–
CC(C)OC(=O)Nc1cccc(Cl)c1,inactive,–
CNC(=O)CSP(=S)(OC)OC,inactive,–
COc1nn(CSP(=S)(OC)OC)c(=O)s1,inactive,–
O=C1c2ccccc2C(=O)N1SC(Cl)(Cl)Cl,inactive,–
CN1CSC(=S)N(C)C1,–,34.9 µM (active)
O=[N+]([O-])/N=C1\NCCN1Cc1ccc(Cl)nc1,inactive,–
O=[N+]([O-])c1c(Cl)c(Cl)c(Cl)c(Cl)c1Cl,inactive,–
CC(C)(C)C(O)C(Oc1ccc(Cl)cc1)n1cncn1 (stereo not given),–,43.8 µM (active) and 32.4 µM (active) and 39.9 µM (active)
O=S1OCC2C(CO1)C1(Cl)C(Cl)=C(Cl)C2(Cl)C1(Cl)Cl (stereo not given),inactive,–
Oc1cc(Cl)ccc1Oc1ccc(Cl)cc1Cl,inactive,–
N#CN,inactive,–

SMILES,outcome,AC50
CCOC1Oc2ccc(OS(C)(=O)=O)cc2C1(C)C (stereo not given),inactive,–
O=C(O)C(F)(F)C(F)(F)C(F)(F)C(F)(F)C(F)(F)C(F)(F)C(F)(F)F,inactive,–
Oc1ccc(Cl)cc1Cc1ccccc1,inactive,–
C[C@H]1[C@H](c2ccc(Cl)cc2)SC(=O)N1C(=O)NC1CCCCC1,inactive,–
CCCN(CCOc1c(Cl)cc(Cl)cc1Cl)C(=O)n1ccnc1,inactive,–
C#CCN1C(=O)COc2cc(F)c(N3C(=O)C4=C(CCCC4)C3=O)cc21,inactive,–
CC(C)(C)C(O)/C(=C\c1ccc(Cl)cc1Cl)n1cncn1 (stereo not given),–,37.4 µM (active)
O=C(NC(=O)c1c(F)cccc1F)Nc1ccc(OC(F)(F)C(F)OC(F)(F)F)c(Cl)c1 (stereo not given),inactive,–
CNC(=O)Oc1cccc(N=CN(C)C)c1,inactive,–
CC1(C)C(C=C(Cl)Cl)C1C(=O)OC(C#N)c1ccc(F)c(Oc2ccccc2)c1 (stereo not given),inactive,–
O=C(O)CCCOc1ccc(Cl)cc1Cl,inactive,–
N#Cc1c(Cl)c(Cl)c(Cl)c(C#N)c1Cl,inactive,–
Cc1[nH]c(=O)n(C(C)(C)C)c(=O)c1Cl,inactive,–
CCC(C)(NC(=O)c1cc(Cl)c(C)c(Cl)c1)C(=O)CCl (stereo not given),–,28.2 µM (active)
COP(=S)(OC)Oc1ccc(SC)c(C)c1,inactive,–
CC[C@H](C)[C@H]1O[C@]2(C=C[C@@H]1C)C[C@@H]1C[C@@H](C/C=C(\C)[C@@H](O[C@H]3C[C@H](OC)[C@@H](O[C@H]4C[C@H](OC)[C@@H](O)[C@H](C)O4)[C@H](C)O3)[C@@H](C)/C=C/C=C3\CO[C@@H]4[C@H](O)C(C)=C[C@@H](C(=O)O1)[C@]34O)O2 (tested in a mixture with another compound),inactive,–
CC(C)N(C(=O)COc1nnc(C(F)(F)F)s1)c1ccc(F)cc1,inactive,–
ClC1C(Cl)C(Cl)C(Cl)C(Cl)C1Cl (stereo not given),inactive,–
Clc1ccccc1-c1nnc(-c2ccccc2Cl)nn1,inactive,–
